The source of these data is PubChem BioAssay (EPA / NIEHS).

The structures appear in SMILES notation. The source made the active and inactive calls. Rule for the calls: active = hit-call score of the fitted dose curve at least 0.9, where 1 is the maximum; inactive = score below 0.9.

Read-out in this experiment: Glutathione S-transferase M3 (GSTM3), GSTM3 (gene 2947)
The experiment in a line: LTEA_HepaRG_GSTM3: Life Technologies and Expression Analysis (LTEA) Assay for Glutathione S-transferase M3 (GSTM3) using HepaRG (AID 2283501). Particulars: mRNA level, 48 h; actives raise or lower the signal. The protocol:
LTEA_HepaRG is a cell based, multiplexed-readout assay that uses HepaRG, a human liver cell line, with measurements taken at 48 hours after chemical dosing on a 96-well plate.LTEA_HepaRG_GSTM3 is one of 102 assay component(s) measured in the LTEA HepaRG cell culture assay. It is a marker of Oxidative Stress.Data from the assay component LTEA_HepaRG_GSTM3 was analyzed into 1 endpoint. This assay endpoint, LTEA_HepaRG_GSTM3, was analyzed with bidirectional fitting relative to DMSO as the negative control and baseline of activity. Using a type of inducible reporter, measures of mRNA induction for gain or loss-of-signal activity can be used to understand regulation of transcription factor activity. To generalize the intended target to other relatable targets, this assay endpoint is annotated to the transferase intended target family, where the subfamily is alkyl and aryl transferase.
A total of 1060 chemcials from the ToxCast library were tested in eight-point concentration-response experiments. Cell culture and cytotoxicity assays were conducted at Thermo Fisher Scientific's Custom Services facility (Madison, WI). A single lot of human HepaRG cells (Thermo Fisher Scientific, Frederick, MD) was used for the cell culture experiments. 96-well format collagen type I coated plates of human HepaRG cells were prepared using established methods. Briefly, cryopreserved HepaRG cells were thawed, plated at a density of approximately 100,000 cells/well in HepaRG Thaw, Plate, and General Purpose media (HPRG770, Thermo Fisher Scientific), and incubated for 48 hours. 0.5% DMSO was selected as vehicle control to balance the requisite need of DMSO in HepaRG cultures to maintain differentiation (for example, baseline metabolism, proportions of hepatocytes vs. cholangiocytes), while enabling further hepatic receptor pathway activation (for example, PXR and CAR) in response to chemical exposure. 48 hours after plating, the culture medium was replaced with HepaRG Serum-Free Incudtion Media. Cells were exposed to each test chemical in duplicate and maintained in CO2 incubators for another 48 hours. Chemical plates were thawed to room temperature and 200x concentrations of treatment groups were prepared. 8-point conentration-reponse curves were made with the highest exposure at 100 uM, followed by half-log dilutions, all in 0.5% DMSO. Each test plate contained variouse controls, induction positive controls (1mM phenobarbital), cytotoxicity positive controls ([…] aflatoxin B1), vehicle controls (0.5% DMSO), and total lysis controls (0.5% DMSO). Cell morphology images were taken using an Essen IncuCyte FLR automated microscope, with six 96-well plates imaged in about 24 minutes. Images were captured and exported and JPEG files. Spent culture media was transfered to black-well plates for the LDH assay, and remaining media was sorted at -80 C for later use. Cells were treated with RLT buffer and frozen until shipped for gene expression analysis. Total RNA was isolated from the cell suspension in 75 uL of Buffer RLT (Qiagen, Germantown, MD 20874) by Quintiles/Expression Analysis (Durham, NC) using a custom isolation procedure. Total RNA from each plate well was transferred to a preamplification plate. Fluidigm's 96.96 Dynamic ArrayTM (Fluidigm, Amsterdam, the Netherlands) technology was used for gene expression analyses by quantitative reverse transcription polymerase chain reaction (qRT-PCR, performed by Quintiles/Expression Analysis, Durham, NC)89. Standard TaqManTM Assays (Applied Biosystems/ThermoFisher Scientific, Foster City, CA) were used to assess the expression of 93 genes selected based on their selectivity and sensitivity to important hepatic receptors known to be modulated by environmental chemicals; importance in human hepatocyte functionality; and hepatotoxicity. […]
Turning to `Cc1ccc(-c2c(Cl)nc(C#N)n2S(=O)(=O)N(C)C)cc1`, the AC50 (commonly the midpoint of the concentration-response curve, whichever way the signal moves) is 50 µM (active). As for `CCOc1cc(Oc2ccc(C(F)(F)F)cc2Cl)ccc1[N+](=O)[O-]`, the outcome was inactive. Same read-out and setting: the entry for `O=C(O)COc1nc(Cl)c(Cl)cc1Cl` is “inactive”; for `CCOC(=O)C(Cl)Cc1cc(-n2nc(C)n(C(F)F)c2=O)c(F)cc1Cl` (stereo not given) it is “inactive”.

With `CN(C)C(=S)SSC(=S)N(C)C`, the outcome was inactive. The same measure, in the same setting: next, `COC(=O)C=C(C)OP(=O)(OC)OC`: “inactive”; `C=CCC1=C(C)C(OC(=O)C2C(C=C(C)C)C2(C)C)CC1=O` (stereo not given): “inactive”.

Consider `CCCC1COC(Cn2cncn2)(c2ccc(Cl)cc2Cl)O1` (stereo not given), for which the AC50 is 64.5 µM (active). In the case of `CC1=C(C(=O)Nc2ccccc2)SCCO1`, the molecule was called inactive. Still for that read-out and setting: next, `CCOC(=O)CC(SP(=S)(OC)OC)C(=O)OCC` (stereo not given): “inactive”.

On to `O=C(Nc1ccccc1)Nc1ccnc(Cl)c1`, for which the AC50 was 80.4 µM (active). As for `CCc1nn(C)c(C(=O)NCc2ccc(C(C)(C)C)cc2)c1Cl`, the AC50 was 4.76 µM (active).

For `CCON=C(CC)C1=C(O)CC(c2c(C)cc(C)cc2C)CC1=O` (stereo not given), the call was inactive. For `Oc1ccccc1-c1ccccc1`, the molecule was classed as inactive. On the same count and under the same terms, next, `CCNc1nc(Cl)nc(NC(C)C)n1`: “inactive”; `CCNc1nc(Cl)nc(NCC)n1`: “inactive”; `COc1nc(NC(C)C)nc(NC(C)C)n1`: “inactive”. Take `OC(c1ccc(Cl)cc1)(c1cncnc1)c1ccccc1Cl` (stereo not given): the molecule was classed as inactive. Consider `CCCCC(CC)COC(=O)c1ccccc1C(=O)OCC(CC)CCCC` (stereo not given), for which the call was inactive.

As for `COc1ccc(C(c2ccc(OC)cc2)C(Cl)(Cl)Cl)cc1`, the outcome was inactive. Turning to `N#Cc1nn(-c2c(Cl)cc(C(F)(F)F)cc2Cl)c(N)c1S(=O)C(F)(F)F` (stereo not given), the AC50 is 80.8 µM (active). `CCCCNC(=O)OCC#CI`: the outcome was inactive.

For `CNC(=O)ON=CC(C)(C)SC`, the result was inactive. Same read-out and setting: next, `COP(=S)(OC)Oc1nc(Cl)c(Cl)cc1Cl`: “inactive”. With `C#CCOS(=O)OC1CCCCC1Oc1ccc(C(C)(C)C)cc1` (stereo not given), the AC50 is 29.7 µM (active).

Turning to `CCCCNC(=O)n1c(NC(=O)OC)nc2ccccc21`, the call was inactive. Same read-out and setting: the entry for `CCCCOC(=O)c1ccccc1C(=O)OCCCC` is “inactive”; for `Cc1cc(Cl)ccc1OCC(=O)O` it is “inactive”; for `CC1COC(Cn2cncn2)(c2ccc(Oc3ccc(Cl)cc3)cc2Cl)O1` (stereo not given) it is “inactive”. With `CNC(=S)S`, the outcome was inactive. As to `COc1cnc(OC)n2nc(NS(=O)(=O)c3c(OCC(F)F)cccc3C(F)(F)F)nc12`, the outcome was inactive.

For the molecule `C=CC1(C)OC(=O)N(c2cc(Cl)cc(Cl)c2)C1=O` (stereo not given), the outcome was inactive. Still for that read-out and setting: the entry for `COC(=O)C(C)Oc1ccc(Oc2ccc(Cl)cc2Cl)cc1` (stereo not given) is “inactive”; for `CON(C)C(=O)Nc1ccc(Cl)c(Cl)c1` it is “inactive”; for `C=CCC1=C(C)[C@@H](OC(=O)[C@@H]2[C@@H](C=C(C)C)C2(C)C)CC1=O` it is “inactive”. For the molecule `CCCN(CCC)c1c([N+](=O)[O-])cc(S(N)(=O)=O)cc1[N+](=O)[O-]`, the result was inactive. With `Cc1c(F)c(F)c(COC(=O)C2C(/C=C(\Cl)C(F)(F)F)C2(C)C)c(F)c1F` (stereo not given), the molecule was called inactive. As to `CC(C)(C)c1ccc(CSc2cnn(C(C)(C)C)c(=O)c2Cl)cc1`, the call was inactive.

For `CC(C)C1(C)N=C(c2nc3ccccc3cc2C(=O)O)NC1=O` (stereo not given), the result was inactive. With `COC(=O)c1ccccc1C(=O)OC`, the call was inactive.
